Whole data set: some 33,000 sequences, median “E-score (-0.5 to 0.5)” near -0.011, cut for the highest 2% near 0.28. This is one part of a sample in which the highest values are shown more often than they occur.
biological target: T1, Gcr1 (UniProt P07261); assay: PBM E-score (8-mer binding enrichment) (E-score (-0.5 to 0.5)); higher = stronger / more preferred TF binding; conditions: protein concentration: 100 nM; construct: GST-full length
T1 sequence: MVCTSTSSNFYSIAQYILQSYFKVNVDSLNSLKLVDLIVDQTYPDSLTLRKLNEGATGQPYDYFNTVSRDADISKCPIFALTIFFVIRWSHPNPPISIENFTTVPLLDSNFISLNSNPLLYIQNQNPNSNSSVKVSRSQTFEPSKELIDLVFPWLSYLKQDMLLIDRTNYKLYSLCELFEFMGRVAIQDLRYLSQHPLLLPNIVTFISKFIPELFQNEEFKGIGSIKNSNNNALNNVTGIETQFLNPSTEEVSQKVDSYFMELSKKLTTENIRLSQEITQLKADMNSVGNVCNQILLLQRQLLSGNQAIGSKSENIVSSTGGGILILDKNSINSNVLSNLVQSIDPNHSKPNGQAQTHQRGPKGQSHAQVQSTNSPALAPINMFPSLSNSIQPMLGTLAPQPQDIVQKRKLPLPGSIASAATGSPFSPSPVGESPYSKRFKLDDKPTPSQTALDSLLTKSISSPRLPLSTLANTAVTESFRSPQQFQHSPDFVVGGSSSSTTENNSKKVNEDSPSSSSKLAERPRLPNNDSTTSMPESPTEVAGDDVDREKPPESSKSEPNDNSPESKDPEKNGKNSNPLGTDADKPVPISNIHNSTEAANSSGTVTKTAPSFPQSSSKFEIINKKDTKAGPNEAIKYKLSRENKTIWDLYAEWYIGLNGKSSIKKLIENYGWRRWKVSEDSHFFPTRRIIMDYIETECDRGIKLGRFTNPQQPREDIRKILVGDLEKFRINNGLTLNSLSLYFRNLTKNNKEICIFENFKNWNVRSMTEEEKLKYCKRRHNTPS
Procedure: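 Universal 'all 10-mer' protein binding microarrays (Agilent AMADID 015681) probed with GST-tagged S. cerevisiae TFs (full-length or DBD) made by in vitro transcription/translation (PURExpress), about 100-200 nM. Bound TF was detected with fluorescent anti-GST. Each ungapped 8-mer (which stands for itself and its reverse complement) is scored by the PBM enrichment score (E-score), a modified Wilcoxon-Mann-Whitney statistic from -0.5 to +0.5, computed with the Universal PBM Analysis Suite. Scale: above 0.35 generally sequence-specific binding.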

Sequence | PBM E-score
TTATGGAA | 0.163
GATGCCAC | 0.342
AAGTCTCG | -0.336
AAATCCAA | 0.142
ACTGAAAC | 0.0485
AGGATTCC | 0.373
ACCACTCA | -0.067
CTTTCTAC | 0.0892
TAATCCAA | 0.134
TACCAGGA | 0.19
GGAATTCC | 0.426
GGATTCCC | 0.418
GACTAACC | -0.136
ACGCTGCT | 0.34
CGGGATGA | -0.188
GGGGACCC | 0.291
GCTTCCGA | 0.386
AGCTCGCG | -0.0019
AGGTTCCA | 0.327
CCTGGAAG | 0.0765
ATTAAAAA | 0.332
AGCAGGAC | -0.0439
ACTGGATG | 0.326
CGTGCCCA | 0.0649
CAGAAGAA | 0.212

Sequence | PBM E-score
AGGCAGCA | 0.0795
GAGTCCAC | 0.257
ATGTACAC | 0.00539
AAAATTGG | 0.316
CTTTGGAC | -0.147
TACAGGAA | 0.394
CCTCCCCG | 0.0903
CCAGAGCG | -0.144
CTAAACGC | 0.0998
AATTTGGA | 0.263
CACAAGGC | -0.161
CGTATCTA | 0.0661
CAAGAGCG | 0.0229
CGTAGACG | -0.0412
CCCCTGTA | 0.284
GCTTGGAA | -0.114
CAGATAGA | 0.0277
GAAGAGAA | 0.0371
CAAGGAAC | 0.0885
GACATTCA | -0.094
ACAGGAAA | 0.125
CCACTATC | 0.368
CCCCTGAA | 0.0139
CACTTCCA | 0.312
ACTGCCAC | 0.101

Sequence | PBM E-score
ACACCTTA | 0.0539
AAATCGTT | -0.0365
AGCACCCA | 0.351
GAGTACCC | -0.0644
CCACAATA | 0.3
ATGCGCTC | 0.0347
ATGGAACG | -0.0103
AGTCGGAC | -0.093
CGCGCCGA | 0.0709
GTAAAGAC | -0.129
AATGGAAC | 0.154
GCGAATTA | -0.00089
AAGAAAAA | 0.164
ACTTCCCA | 0.0658
CGCGTCTA | 0.137
GCCACTCC | -0.045
TCCACTCA | 0.189
CGGATCGC | -0.0306
GCGGACTA | -0.12
TACAGATA | -0.0799
AAAGCAGC | -0.0508
CGTATAAC | 0.269
TACCAGTA | 0.224
AGGAATCC | 0.459
CGACCCAC | -0.0741

Sequence | PBM E-score
GGCATCCC | 0.4
GCACCCCA | 0.241
AGATTCCA | 0.426
AATACAGT | -0.0143
AAAAGAAG | 0.309
GAACCCAA | 0.167
CGTGGAAG | 0.0771
AATAGGAA | 0.352
ATAAAGGG | 0.123
ATCCCCAA | 0.0543
GACGCCCC | 0.0383
GACTTCCC | 0.127
AAAAGTGA | 0.0915
ATGGCACC | 0.201
ACCAACCA | 0.0293
GTATGTCA | 0.136
ATCCAATC | 0.13
GTAGCTAA | -0.0197
CCCCAAGC | -0.00278
ATTACTGG | 0.362
GCTATTTA | -0.162
AATGCTCT | -0.112
GAGATGCC | 0.158
TTCCAGAA | 0.287
CATTGTTC | -0.0803

Sequence | PBM E-score
GGTTCCTA | 0.342
GACGGCGC | -0.0687
ATGGCGCA | -0.122
GTGCCCCA | -0.0431
ATTGGGTG | 0.085
AAGGATGT | 0.0399
CGCACCCC | 0.0174
AATTCCCA | -0.0967
AGAGTGGG | 0.177
AGGGATAT | -0.234
AGGAATGG | 0.0654
GTGAGAAC | -0.0123
ACTTCCTA | 0.245
GTCCACTA | 0.334
ATAGACGC | 0.377
GGCTGCCC | 0.272
AAGTTCGA | 0.0312
CCTGATCC | 0.0357
CTGCGCCA | -0.135
ATATTTAA | 0.111
CTGTTGAA | 0.0369
AGATTTCG | 0.113
ACTTCCAG | 0.377
GACTGGAA | 0.325
TGAACCAA | 0.022

Sequence | PBM E-score
GCTACCAC | 0.323
CCTTCTCA | -0.156
AACATCCC | -0.109
CGGTGCCC | 0.231
GGAGTCCC | 0.286
CGGTATCA | -0.0496
AAGGCGAA | -0.0278
GCACGCCC | -0.122
GAGGACAC | -0.225
CTTTGAGC | -0.149
AATAGGCG | 0.168
CAACCAAG | 0.0892
CCGGGGAA | 0.0357
TGAGAAAA | 0.0932
AGGAAGTC | 0.337
AGCTTACG | 0.0302
CCTACGGC | -0.146
GGATTCAC | 0.159
CGTTCCTA | 0.15
GGCGCCCA | 0.398
CCGGAAGC | 0.439
ATAATTGC | -0.00448
GCGCATCA | 0.0737
AGATCGAT | -0.137
ACTCGCCG | -0.00848

Sequence | PBM E-score
CGCGCATC | 0.252
ACAGGATC | 0.197
CTCTGCAC | -0.0576
AGAGTCCC | 0.0617
AGAGGATC | 0.024
CGACCGTC | -0.41
CGTGCCGA | -0.0978
ATGCATCA | -0.0769
AGCACCCC | 0.131
CGGTGCAC | -0.105
CCGTCCCC | 0.00017
GCAGCCAC | 0.383
AAAATAGC | 0.272
GCAGGGGA | -0.102
ACGTTCAC | -0.22
CTTCCGAC | -0.00712
CCGTTGAC | -0.121
ATTTCGGA | 0.285
GTGATCCA | -0.0936
GCATCCTA | 0.4
CCGGAAGG | 0.0607
ACAGCGTC | -0.0458
AGGATTGA | 0.106
ACTTTCAC | 0.0906
CTAGTGGC | 0.106

Sequence | PBM E-score
AATAGGAT | 0.187
CTAGCACA | -0.181
AATCGGGC | 0.114
GGCTCCCA | 0.348
ACGCTAGA | -0.0413
AATTTGAG | 0.137
CAGCTGCC | 0.352
GTCATTAA | 0.0346
AAGGATGC | 0.313
CTGGATAC | 0.135
AGCACCAT | 0.282
ATCGCCGG | 0.123
GATAACCC | -0.017
GCACCCAA | 0.303
CGCATCCG | 0.221
ACAGTCCA | -0.304
CCATCCTA | 0.0473
GAAGCCGC | 0.439
GAAAGAGA | -0.038
CATGGAAG | -0.0984
GAAGCCAA | 0.29
CGATTCCC | 0.0331
ATCCAAAA | 0.282
CCCGATGC | -0.124
AAGGGGTC | -0.19

Sequence | PBM E-score
ACGGAACC | 0.0697
ACTCTCTC | -0.288
ATTCCAGG | 0.097
ACGGTTCC | 0.0629
CCACTAAG | 0.374
CGGCGTCA | 0.0965
ACCGACGC | -0.0878
CACCTAAA | 0.266
GTTCTCCA | -0.137
ACTGCTAT | -0.225
GTTCCTAA | 0.237
ATATCCCA | 0.116
AAGAAATT | 0.0237
ATAGTAGC | 0.286
AAGCTTCC | 0.353
ATACGTAC | -0.00136
AGGCGTGA | -0.191
AAGGCTGA | -0.141
GGTGCCGA | 0.285
CTGGTTCA | -0.192
AGCTAGGA | 0.0251
ATCCCTTA | -0.00764
GACTGTCA | -0.154

— the supplement of paper PMC3334620
